Test results: the supplement of paper PMC12282887
± gives the standard deviation of the averaged measurements.

Columns and labels:
Test in all cases: promoter activity interaction Z-score (Lux/OD deviation from empty-vector control); higher = stronger promoter induction by the compound
[1] = system: E. coli BW25113 acrABp lux reporter
Method in brief: (§1)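 Wild-type E. coli BW25113 and three single-gene deletion strains, each carrying a low-copy luxCDABE promoter reporter, were grown at 37°C in 40 µl LB Lennox per well of a 384-well plate. Every compound was applied at four 1:2 dilutions in biological duplicates, and OD600 and luminescence were read every 30 min for 12 h. Integration covered 0–8 h for wild type and 1–9 h for deletion strains, and wells under 10% of the median growth value were removed. Scores are Z-transformed residuals of growth-normalised luminescence fitted against a control.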

[2] = system: E. coli BW25113 micFp lux reporter
Method in brief: as §1

[3] = system: E. coli BW25113 ompFp lux reporter
Method in brief: as §1

[4] = system: E. coli BW25113 robp lux reporter
Method in brief: as §1

[5] = system: E. coli BW25113 soxSp lux reporter
Method in brief: as §1

[6] = system: E. coli BW25113 tolCp lux reporter
Method in brief: as §1

[7] = 8.6 µg/ml, genetic background: wild type
[8] = 8.6 µg/ml, genetic background: ΔmarA
[9] = 8.6 µg/ml, genetic background: Δrob
[10] = 8.6 µg/ml, genetic background: ΔsoxS
[11] = 17.1 µg/ml, genetic background: wild type
[12] = 17.1 µg/ml, genetic background: ΔmarA
[13] = 17.1 µg/ml, genetic background: Δrob
[14] = 17.1 µg/ml, genetic background: ΔsoxS
[15] = 34.3 µg/ml, genetic background: wild type
[16] = 34.3 µg/ml, genetic background: ΔmarA
[17] = 34.3 µg/ml, genetic background: Δrob
[18] = 34.3 µg/ml, genetic background: ΔsoxS
[19] = 68.6 µg/ml, genetic background: wild type
[20] = 68.6 µg/ml, genetic background: ΔmarA
[21] = 68.6 µg/ml, genetic background: Δrob
[22] = 68.6 µg/ml, genetic background: ΔsoxS

Nc1ccc(C(=O)O)cc1 [4-Aminobenzoic acid]
promoter activity interaction Z-score [1, 7]: -0.327 ± 0.11 | promoter activity interaction Z-score [1, 8]: -0.528 ± 0.3 | promoter activity interaction Z-score [1, 9]: 0.0646 ± 0.18 | promoter activity interaction Z-score [1, 10]: 0.357 ± 0.28 | promoter activity interaction Z-score [1, 11]: 0.051 ± 0.24 | promoter activity interaction Z-score [1, 12]: -0.48 ± 0.058 | promoter activity interaction Z-score [1, 13]: 0.185 ± 0.16 | promoter activity interaction Z-score [1, 14]: 0.299 ± 0.26 | promoter activity interaction Z-score [1, 15]: -0.112 ± 0.046 | promoter activity interaction Z-score [1, 16]: -0.447 ± 1.1 | promoter activity interaction Z-score [1, 17]: -0.379 ± 0.054 | promoter activity interaction Z-score [1, 18]: 0.511 ± 1.2 | promoter activity interaction Z-score [1, 19]: 0.119 ± 0.39 | promoter activity interaction Z-score [1, 20]: 1.54 ± 0.67 | promoter activity interaction Z-score [1, 21]: 1.31 ± 0.45 | promoter activity interaction Z-score [1, 22]: 1.66 ± 1.3 | promoter activity interaction Z-score [2, 7]: 0.00335 ± 0.11 | promoter activity interaction Z-score [2, 8]: 0.0686 ± 0.11 | promoter activity interaction Z-score [2, 9]: 0.0394 ± 0.14 | promoter activity interaction Z-score [2, 10]: 0.675 ± 0.52 | promoter activity interaction Z-score [2, 11]: 0.408 ± 0.1 | promoter activity interaction Z-score [2, 12]: 0.209 ± 0.16 | promoter activity interaction Z-score [2, 13]: 0.289 ± 0.15 | promoter activity interaction Z-score [2, 14]: 0.578 ± 0.075 | promoter activity interaction Z-score [2, 15]: 0.901 ± 0.57 | promoter activity interaction Z-score [2, 16]: 0.213 ± 0.23 | promoter activity interaction Z-score [2, 17]: 0.391 ± 0.17 | promoter activity interaction Z-score [2, 18]: 1.38 ± 0.55 | promoter activity interaction Z-score [2, 19]: 1.16 ± 0.52 | promoter activity interaction Z-score [2, 20]: 0.44 ± 0.26 | promoter activity interaction Z-score [2, 21]: 1.42 ± 0.091 | promoter activity interaction Z-score [2, 22]: 1.7 ± 0.14 | promoter activity interaction Z-score [3, 7]: -0.317 ± 0.4 | promoter activity interaction Z-score [3, 8]: 0.283 ± 0.085 | promoter activity interaction Z-score [3, 9]: 0.0614 ± 0.37 | promoter activity interaction Z-score [3, 10]: 0.333 ± 0.36 | promoter activity interaction Z-score [3, 11]: 0.0303 ± 0.3 | promoter activity interaction Z-score [3, 12]: 0.284 ± 0.18 | promoter activity interaction Z-score [3, 13]: 0.709 ± 0.41 | promoter activity interaction Z-score [3, 14]: 0.198 ± 0.39 | promoter activity interaction Z-score [3, 15]: -0.722 ± 0.31 | promoter activity interaction Z-score [3, 16]: -0.0385 ± 0.32 | promoter activity interaction Z-score [3, 17]: -1.06 ± 0.97 | promoter activity interaction Z-score [3, 18]: 0.199 ± 1.1 | promoter activity interaction Z-score [3, 19]: -0.481 ± 0.17 | promoter activity interaction Z-score [3, 20]: 1.24 ± 0.08 | promoter activity interaction Z-score [3, 21]: 1.09 ± 0.2 | promoter activity interaction Z-score [3, 22]: 0.488 ± 0.83 | promoter activity interaction Z-score [4, 7]: 0.134 ± 0.3 | promoter activity interaction Z-score [4, 8]: 0.171 ± 0.2 | promoter activity interaction Z-score [4, 9]: 0.341 ± 0.11 | promoter activity interaction Z-score [4, 10]: 0.571 ± 0.73 | promoter activity interaction Z-score [4, 11]: 0.745 ± 0.54 | promoter activity interaction Z-score [4, 12]: 1.04 ± 0.39 | promoter activity interaction Z-score [4, 13]: 0.56 ± 0.27 | promoter activity interaction Z-score [4, 14]: 0.303 ± 0.42 | promoter activity interaction Z-score [4, 15]: 0.118 ± 0.27 | promoter activity interaction Z-score [4, 16]: 0.355 ± 0.34 | promoter activity interaction Z-score [4, 17]: -0.251 ± 0.88 | promoter activity interaction Z-score [4, 18]: -0.337 ± 0.84 | promoter activity interaction Z-score [4, 19]: 0.598 ± 0.44 | promoter activity interaction Z-score [4, 20]: 1.92 ± 1.2 | promoter activity interaction Z-score [4, 21]: 2.53 ± 2.5 | promoter activity interaction Z-score [4, 22]: 2.68 ± 1.7 | promoter activity interaction Z-score [5, 7]: 0.154 ± 0.019 | promoter activity interaction Z-score [5, 8]: 0.4615 ± 0.00081 | promoter activity interaction Z-score [5, 9]: 0.443 ± 0.19 | promoter activity interaction Z-score [5, 10]: 0.4 ± 0.53 | promoter activity interaction Z-score [5, 11]: 0.18 ± 0.23 | promoter activity interaction Z-score [5, 12]: 0.618 ± 0.11 | promoter activity interaction Z-score [5, 13]: 0.555 ± 0.098 | promoter activity interaction Z-score [5, 14]: 0.287 ± 0.083 | promoter activity interaction Z-score [5, 15]: 0.259 ± 0.017 | promoter activity interaction Z-score [5, 16]: 0.436 ± 0.14 | promoter activity interaction Z-score [5, 17]: 0.48 ± 0.11 | promoter activity interaction Z-score [5, 18]: 0.363 ± 0.93 | promoter activity interaction Z-score [5, 19]: -0.597 ± 0.028 | promoter activity interaction Z-score [5, 20]: 0.693 ± 0.26 | promoter activity interaction Z-score [5, 21]: 0.532 ± 0.4 | promoter activity interaction Z-score [5, 22]: -0.372 ± 0.24 | promoter activity interaction Z-score [6, 7]: -0.592 ± 1.1 | promoter activity interaction Z-score [6, 8]: 0.924 ± 0.68 | promoter activity interaction Z-score [6, 9]: -0.26 ± 0.81 | promoter activity interaction Z-score [6, 10]: 0.91 ± 0.25 | promoter activity interaction Z-score [6, 11]: -0.356 ± 1 | promoter activity interaction Z-score [6, 12]: 0.371 ± 2.1 | promoter activity interaction Z-score [6, 13]: 0.781 ± 1.4 | promoter activity interaction Z-score [6, 14]: -0.463 ± 0.096 | promoter activity interaction Z-score [6, 15]: 0.348 ± 0.41 | promoter activity interaction Z-score [6, 16]: 0.458 ± 1.9 | promoter activity interaction Z-score [6, 17]: 0.119 ± 0.56 | promoter activity interaction Z-score [6, 18]: 1.86 ± 0.96 | promoter activity interaction Z-score [6, 19]: 0.28 ± 0.49 | promoter activity interaction Z-score [6, 20]: 2.27 ± 0.56 | promoter activity interaction Z-score [6, 21]: 0.498 ± 0.67 | promoter activity interaction Z-score [6, 22]: 1.22 ± 0.073
